87 compounds from PubChem BioAssay AID588664 (The Scripps Research Institute Molecular Screening Center, 2011) can be followed below.

The structures appear in SMILES notation. In all, about 360,000 compounds went through this assay and about 1,400 (0.39%) were called active. Cut-off read from the data, not from the text of the source: active = inhibition above about 5% (passing the limit was not always enough); inactive = the rest. The entries come from a sample that favours actives as a whole.

For this test, the target named is Tyrosine-protein kinase ABL1 (Homo sapiens) + Ras and Rab interactor 1 (Homo sapiens) (UniProt P00519+Q13671). In words: inhibitors of Rin1-Abl protein binding, primary screen, biochemical, TR-FRET (AID 588664). Conditions: at 7.35 µM, stronger effect = higher value. In general terms: TR-FRET usually uses a lanthanide donor and a delayed reading to cut background.
Tyrosine-protein kinase ABL1 (Homo sapiens) + Ras and Rab interactor 1 (Homo sapiens), sequence (P00519 whole entry, looked up): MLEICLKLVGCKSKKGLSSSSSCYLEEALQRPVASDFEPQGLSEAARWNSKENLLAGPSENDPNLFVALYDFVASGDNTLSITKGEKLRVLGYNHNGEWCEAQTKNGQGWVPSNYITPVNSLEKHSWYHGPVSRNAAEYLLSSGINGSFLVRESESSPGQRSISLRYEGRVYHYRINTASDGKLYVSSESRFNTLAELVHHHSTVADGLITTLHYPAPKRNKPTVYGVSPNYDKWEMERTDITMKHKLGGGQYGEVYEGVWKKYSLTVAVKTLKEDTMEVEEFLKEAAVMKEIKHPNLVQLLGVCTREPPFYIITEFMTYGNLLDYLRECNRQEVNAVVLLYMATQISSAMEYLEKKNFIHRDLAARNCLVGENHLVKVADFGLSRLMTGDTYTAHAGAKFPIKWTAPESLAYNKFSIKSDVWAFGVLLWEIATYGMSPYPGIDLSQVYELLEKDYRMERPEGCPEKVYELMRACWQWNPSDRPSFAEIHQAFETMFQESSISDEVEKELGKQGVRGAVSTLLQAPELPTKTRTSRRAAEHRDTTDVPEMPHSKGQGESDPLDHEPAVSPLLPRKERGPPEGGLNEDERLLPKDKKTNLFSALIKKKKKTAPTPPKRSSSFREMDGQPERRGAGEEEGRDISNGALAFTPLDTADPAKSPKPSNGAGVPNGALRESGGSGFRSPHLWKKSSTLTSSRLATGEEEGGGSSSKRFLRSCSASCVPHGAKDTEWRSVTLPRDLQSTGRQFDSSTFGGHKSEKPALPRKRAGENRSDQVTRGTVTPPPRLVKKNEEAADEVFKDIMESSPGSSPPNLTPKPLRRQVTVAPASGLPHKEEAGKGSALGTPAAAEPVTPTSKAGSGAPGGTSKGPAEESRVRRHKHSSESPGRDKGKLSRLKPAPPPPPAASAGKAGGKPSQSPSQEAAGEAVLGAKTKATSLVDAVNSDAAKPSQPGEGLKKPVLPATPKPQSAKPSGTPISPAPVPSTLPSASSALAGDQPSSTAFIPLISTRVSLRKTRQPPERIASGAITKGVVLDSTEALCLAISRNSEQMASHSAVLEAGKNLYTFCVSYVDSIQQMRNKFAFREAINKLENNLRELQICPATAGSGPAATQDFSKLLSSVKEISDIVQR
Tyrosine-protein kinase ABL1 (Homo sapiens) + Ras and Rab interactor 1 (Homo sapiens), sequence (Q13671 whole entry, looked up): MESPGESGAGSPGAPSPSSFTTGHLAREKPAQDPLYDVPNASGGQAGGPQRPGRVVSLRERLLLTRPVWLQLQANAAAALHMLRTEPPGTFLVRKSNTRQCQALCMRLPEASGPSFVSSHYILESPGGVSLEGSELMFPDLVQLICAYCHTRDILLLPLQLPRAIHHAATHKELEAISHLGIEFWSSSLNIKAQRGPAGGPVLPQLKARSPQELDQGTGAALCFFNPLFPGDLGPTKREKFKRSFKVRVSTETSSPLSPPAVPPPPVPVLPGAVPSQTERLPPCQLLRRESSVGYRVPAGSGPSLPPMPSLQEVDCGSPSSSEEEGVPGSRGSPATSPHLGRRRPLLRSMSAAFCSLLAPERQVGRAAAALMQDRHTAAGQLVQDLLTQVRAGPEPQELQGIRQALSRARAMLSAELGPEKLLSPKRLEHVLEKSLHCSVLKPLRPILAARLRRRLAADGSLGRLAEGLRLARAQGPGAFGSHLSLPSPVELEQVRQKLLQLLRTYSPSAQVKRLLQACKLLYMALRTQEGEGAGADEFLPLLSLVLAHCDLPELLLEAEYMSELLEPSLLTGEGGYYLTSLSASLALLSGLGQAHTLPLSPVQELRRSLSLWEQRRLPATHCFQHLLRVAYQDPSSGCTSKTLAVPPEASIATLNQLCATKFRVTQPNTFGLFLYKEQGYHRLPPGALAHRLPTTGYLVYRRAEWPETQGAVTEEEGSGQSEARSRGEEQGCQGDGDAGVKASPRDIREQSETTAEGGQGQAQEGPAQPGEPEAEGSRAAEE
As for `NC(=O)C1CCN(C(=O)c2cn(-c3ccccc3)nc2-c2cccnc2)CC1`, the inhibition (as a rule, the relative decrease from the control value, in per cent) was 2.02% (inactive). With `CCCCN(CC)CCNC(=O)c1[nH]c(C)c(C(C)=O)c1C`, the inhibition was 6.51% (inactive).

On to `CNC1(c2nnnn2-c2c(C)cccc2C)CCOC(C)(C)C1` (configuration not stated), for which the inhibition was -2.89% (inactive). As for `N#C/C(=C\N1CCOCC1)S(=O)(=O)c1ccc(Cl)cc1`, the figure is 0.04% (inactive); as for `O=c1cc(CO)oc(CN2CCC(Cc3ccccc3)CC2)c1O`, 30.9% (active); as for `CCOC(=O)c1cn[nH]c1NC(=S)Nc1ccccc1`, -0.64% (inactive).

Regarding `COc1cc(C(=S)N2CCOCC2)ccc1O`, the inhibition is 11% (active).

Regarding `COc1ccc(OCCn2ccnc2C)cc1`, the inhibition was 1.4% (inactive). With `CCCn1c(N)c(C(=O)CSc2nnc3n2CCCCC3)c(=O)[nH]c1=O`, the inhibition is 6.59% (inactive). The value for `Nc1ncnc2c1ncn2[C@@H]1O[C@H](CNS(=O)(=O)c2ccc(-c3ccno3)s2)[C@@H](O)[C@H]1O` was -1.25% (inactive); that for `COCCNc1nc(-n2nc(C)cc2C)nc2sc3c(c12)CCCC3` was -2.91% (inactive); that for `CCc1nnc(NC(=O)C2CCN(C(=O)c3ccccc3C)CC2)s1` was -1.24% (inactive). As for `Cc1ccc(S(=O)(=O)C2(S(=O)(=O)c3ccc(C)cc3)CCCC2)cc1`, the figure is 1.29% (inactive); as for `CCOC(=O)COc1nc(C)cc(C(F)(F)F)c1C#N`, 0.37% (inactive); as for `CC(C)CNS(=O)(=O)c1ccc(C(=O)Nc2ccc3c(c2)OCO3)cc1`, 12.8% (active). As for `Cc1noc(C)c1COC(=O)c1cc2ccccc2cc1O`, the figure is 1.08% (inactive).

On to `COc1ccc(NC(=O)C2CCC(CNS(=O)(=O)c3csc(C(N)=O)c3)CC2)cc1OC` (configuration not stated), for which the inhibition was -0.76% (inactive). As for `COc1ccccc1C(=O)COC(=O)CSCC(=O)Nc1cc(C)on1`, the figure is -2.09% (inactive); as for `Cc1ccc(C(NC(=O)C2CCN(CCOc3ccc(Cl)cc3Cl)CC2)c2ccccn2)cc1` (configuration not stated), 9.27% (active); as for `CN(Cc1c(F)cccc1Cl)C(=O)CNC(=O)c1ccc2c(c1)OCO2`, 34.7% (active). `Cc1ccccc1-c1ccc2c(c1)O[C@@H](CN(C)Cc1ccc(C(=O)O)cc1)[C@@H](C)CN([C@H](C)CO)S2(=O)=O`: the inhibition was 1.11% (inactive).

Take `c1ccc(Cc2nn3c(Cn4cnc5ccccc54)nnc3s2)cc1`: the inhibition is 6.72% (inactive). As for `C[C@@H]1CN([C@@H](C)CO)S(=O)(=O)c2ccc(-c3ccc(C(=O)N(C)C)cc3)cc2O[C@@H]1CN(C)Cc1ccccc1C(=O)O`, the figure is -1.93% (inactive). As for `N#Cc1ccccc1NC(=O)COc1c(Br)cc(Br)c2cccnc12`, the figure is -0.22% (inactive); as for `COCCNC(=O)Nc1ccc2nc(-c3ccco3)c(-c3ccco3)nc2c1`, 8.86% (active); as for `C/C=C/C(=O)Nc1nnc(C(C)C)s1`, -0.75% (inactive). As for `Cc1cc(=O)oc2cc(OCC(=O)N3CCN(c4ccc(F)cc4)CC3)c(Cl)cc12`, the figure is -4.94% (inactive); as for `CSc1ccc(/C=C/C(=O)NC23CC4CC(CC(C4)C2)C3)cc1`, -0.46% (inactive). With `Cn1cc(CN2CCCC(CO)C2)c(-c2ccc(Oc3ccccc3)cc2)n1` (configuration not stated), the inhibition was 1.99% (inactive). As for `CCCCCN(C(=O)CCC(=O)OCCOc1ccc(OC)cc1)c1c(N)n(CCCC)c(=O)[nH]c1=O`, the figure is 1.88% (inactive); as for `CCOC(=O)N1CCN(C(=O)C2CCN(c3ncnc4c3sc3cccc(F)c34)CC2)CC1`, 18.2% (active). As for `COC(=O)c1ccc(NC(=O)CN(c2ccc(C)cc2)S(=O)(=O)c2c(C)n[nH]c2C)cc1`, the figure is 3.33% (inactive); as for `O=[N+]([O-])c1cc(C(F)(F)F)ccc1NCCc1ccncc1`, -3.62% (inactive); as for `Cc1cccc(C)c1NC(=O)CSc1nc2c([nH]1)c(=O)n(C)c(=O)n2C`, 0.29% (inactive). As for `C=CCc1cc(C)ccc1OCCCn1ccnc1`, the figure is 0.39% (inactive); as for `O=C(Nc1ccc(S(=O)(=O)Nc2ncccn2)cc1)c1cncc(Br)c1`, 11.3% (active); as for `CC(OC(=O)c1ccc(NC(=O)CC#N)cc1)C(=O)Nc1ccc(S(=O)(=O)N2CCCC2)cc1` (configuration not stated), 2.43% (inactive). In the case of `Cc1ccc(CN2CCN(Cc3ccccc3-c3ccco3)CC2CCO)o1` (configuration not stated), the inhibition is -0.29% (inactive). As for `Cc1cc(C)c(C(N)=O)c(Cl)n1`, the figure is -1.52% (inactive); as for `Cc1cc(=O)n2nc(N3CCCC(C(=O)N4CCN(C)CC4)C3)sc2n1` (configuration not stated), 1.05% (inactive); as for `CCOc1ccc(S(=O)(=O)N2CCC(C(=O)OCc3ccc(OC)cc3)CC2)cc1`, 3.73% (inactive). As for `C=C1c2c(Cl)ccc(O)c2C(O)=C2C(=O)[C@]3(O)C(O)=C(C(N)=O)C(=O)[C@@H](N(C)C)[C@@H]3[C@@H](O)C12` (some centres not stated), the figure is 20.6% (active); as for `Cc1ccccc1CN1CCN(CC(=O)NCc2ccccn2)C1=O`, -1.59% (inactive); as for `COc1cc2c(cc1O)C(SC)=NC(C)(C)C2`, 2.88% (inactive). In the case of `CCOC(=O)C1CCN(C(=O)COc2cc(C)c(Br)c(C)c2)CC1`, the inhibition is -1.96% (inactive).

On to `Cc1c(CC(=O)N2CCN(C(=O)C3COc4ccccc4O3)CC2)c(=O)oc2c(O)c(O)ccc12` (configuration not stated), for which the inhibition was 9.84% (active). As to `COc1ccc(NC(=O)C(C)N2c3cccc4cccc(c34)S2(=O)=O)c(OC)c1` (configuration not stated), the inhibition is 0.54% (inactive). For `Cc1cccc(C)c1NC(=O)CNC(=O)c1ccc2c(c1)OCCO2`, the inhibition was 1.15% (inactive). As for `O=C1CC(Cc2ccccc2)C(=O)N1c1ccc(Cl)cn1` (configuration not stated), the figure is -3.26% (inactive); as for `Cc1ccccc1C(=O)N1CCC(C(=O)Nc2ccc(S(=O)(=O)N(C)C(C)C)cc2)CC1`, 14.6% (active); as for `C=CCn1c2ccccc2c2nnc(SC(CC)C(=O)Nc3nc(C)c(C(=O)OCC)s3)nc21` (configuration not stated), 2.82% (inactive). The value for `CCc1ccc(C(=O)NNC(=O)C2CCN(c3ncnc4sc(C)c(C)c34)CC2)cc1` was -0.76% (inactive); that for `CCN(CC)CCCNC(=O)c1cn(C)c2ccc(S(=O)(=O)N(C)C3CCCCC3)cc2c1=O` was 2.19% (inactive); that for `Cc1ccc(-n2c(SCC(=O)NCc3ccc4c(c3)OCO4)nnc2-c2cccnc2)c(C)c1` was 8.97% (active). For the compound `O=C(CNCc1ccco1)Nc1cc(S(=O)(=O)N2CCOCC2)ccc1N1CCCC1`, the inhibition was 5.51% (active). The value for `CC(C)Nc1ncnc2c1ncn2[C@H]1CN(Cc2ccncc2)C[C@@H](CO)O1` was 3.54% (inactive); that for `Fc1cccc(Cl)c1COc1ccc(-c2nnco2)cc1` was 0.01% (inactive).

In the case of `COc1ccc(NC(=O)CSCc2ccc([N+](=O)[O-])cc2)cc1OC`, the inhibition was 0.28% (inactive). The value for `CN(C1CCS(=O)(=O)C1)S(=O)(=O)c1ccc2ccccc2c1` (configuration not stated) was 0.18% (inactive); that for `OC[C@@H]1CN(Cc2ccc(Cl)cc2)C[C@H](n2cnc3c(NCc4ccncc4)ncnc32)O1` was 7.27% (active). With `CCOc1c2ccc(C(=O)NCc3ccc(OC(F)(F)F)cc3)cc2nn1C`, the inhibition is 3.17% (inactive).

Turning to `CN(C(=O)c1cccc(NC(=O)Cc2cccc(NC(=O)C3CCCN(C(=O)C4CC4)C3)c2)c1)C1CCC1` (configuration not stated), the inhibition was 1.65% (inactive). With `O=C(COC(=O)c1ccccc1F)Nc1cc(S(=O)(=O)N2CCOCC2)ccc1N1CCCC1`, the inhibition is 0.95% (inactive).

Turning to `CC(=O)NC(c1cccs1)c1cc(Br)c2cccnc2c1O` (configuration not stated), the inhibition is 14.8% (active). The value for `C#CCOCCOCCOCCNc1nc(N2CCN(C(=O)[C@H](Cc3ccc(O)cc3)n3cc(C(N)CC(C)C)nn3)CC2)nc(N2CCN(C(=O)[C@H](CCC(=O)O)n3cc(C(N)[C@H](C)CC)nn3)CC2)n1` (some centres not stated) was 2.63% (inactive). Take `CCCn1c(N)c(C(=O)CSc2nnc(Cc3cccs3)n2C2CC2)c(=O)[nH]c1=O`: the inhibition was 2.22% (inactive). Turning to `Cc1cccc(C)c1NC(=O)CSc1nnc(-c2ccccc2)n1Cc1ccc2c(c1)OCO2`, the inhibition was 8.78% (inactive).

Regarding `Cc1c(CCC(=O)O)c(=O)oc2c(C)c(OCc3ccccc3Cl)ccc12`, the inhibition was 1.81% (inactive).

For the compound `CCc1ccc(CNC(=O)C2CCN(c3nnc(C)c4c(C)n(-c5ccc(C)cc5)nc34)CC2)cc1`, the inhibition is -2.17% (inactive). As for `Nc1cc(=O)c2[nH]cnc2[nH]1`, the figure is 16.4% (active); as for `O=C(C=CC(=O)Nc1ccc(F)cc1F)Nc1ccc(F)cc1F`, -1.65% (inactive); as for `CCN1CCN(c2cc3nc(C)n(Cc4ccccc4)c(=O)c3cc2NC(=O)c2ccccc2F)CC1`, -0.45% (inactive). As for `CCOc1ccc(S(=O)(=O)N2CCCCC2)cc1NC(=O)CN1CCCC1c1cccs1` (configuration not stated), the figure is 8.67% (active).

For `Cc1noc(C)c1-c1nc(CSc2ccc(Cl)cc2)no1`, the inhibition is -1.19% (inactive). For the compound `CCOC(=O)C1CCCN(C(=O)c2ccc(C)c(S(=O)(=O)N3CCCCC3)c2)C1` (configuration not stated), the inhibition was 2.16% (inactive). The value for `COc1cccc2c(O)cc(=O)n(C)c12` was -0.91% (inactive); that for `O=C(CCN1C(=O)[C@H]2CC=CC[C@H]2C1=O)NCc1nc(-c2ccccc2)no1` was 4.64% (inactive). The value for `COc1cc2c(cc1CNC[C@H]1O[C@@H](n3cnc(C(N)=O)n3)[C@H](O)[C@@H]1O)OCO2` was -2.98% (inactive); that for `Cc1cc(NC(=O)CSCc2ccccc2C)no1` was -2.34% (inactive); that for `O=c1oc2ccccc2cc1-c1cn(-c2ccccc2)c(=S)[nH]1` was -2.16% (inactive). As for `O=C(Cn1cnc2cc([N+](=O)[O-])ccc2c1=O)NC(=O)NCc1ccccc1`, the inhibition was -4.46% (inactive). As for `CCNS(=O)(=O)c1ccc(NC(=O)c2cncc(Br)c2)cc1`, the figure is -2.97% (inactive); as for `COc1ccc(C)cc1NC(=S)N1CCOCC1`, -0.53% (inactive). As for `CN(CC(=O)Nc1ccc(F)cc1)CC(=O)Nc1ccc(Cl)c(S(=O)(=O)N2CCOCC2)c1`, the figure is 5.07% (active); as for `COc1cc(CNc2ncnc3c2ncn3[C@H]2CN(Cc3cccs3)C[C@@H](CO)O2)cc(OC)c1OC`, 3.5% (inactive). As for `O=C(O)/C(=C/c1cccnc1)NC(=O)c1ccccc1`, the figure is -1.66% (inactive); as for `CC(C(=O)Nc1ccc(S(=O)(=O)N2CCCC2)cc1)N(C)Cc1ccc(F)cc1` (configuration not stated), 2.65% (inactive).
